Activity calls are given as the source filed them. How the source made its calls: active means hit-call score of the fitted dose curve at least 0.9, where 1 is the maximum; inactive means score below 0.9.
Read-out: Plasminogen activator inhibitor-1 (PAI1), SERPINE1 (gene 5054)
Experiment: BSK_BE3C_PAI1: BioMAP Diversity Plus: BE3C Assay for Plasminogen activator inhibitor-1 (PAI1) Biomarker Activity (AID 2283037)
Conditions: primary human bronchial epithelial cells; actives raise or lower the signal
In short: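 ELISA read-out of PAI-1 from human bronchial epithelial primary cells, 24 h post-dosing; bidirectional curve fit vs DMSO baseline, gain or loss of signal scored.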

| SMILES | AC50 | outcome |
| --- | --- | --- |
| O=C1C(Cl)=C(Cl)C(=O)C(Cl)=C1Cl | 20 µM (active) | – |
| N#CCCCCC#N | – | inactive |
| CC(C)(c1cc(Cl)c(O)c(Cl)c1)c1cc(Cl)c(O)c(Cl)c1 | – | inactive |
| COCC(=O)N(c1c(C)cccc1C)N1CCOC1=O | – | inactive |
| CC(C)CCCCCCCOP(=O)(Oc1ccccc1)Oc1ccccc1 | 3.97 µM (active) | – |
| C=CCN(CC=C)C(=O)C(Cl)Cl | – | inactive |
| c1ccc(Nc2ccc3ccccc3c2)cc1 | 20 µM (active) | – |
| Cc1ccc(OP(=O)(Oc2ccc(C)cc2)Oc2ccc(C)cc2)cc1 (tested in a mixture with another compound) | – | inactive |
| O=S(=O)(c1ccccc1)c1ccccc1 | – | inactive |
| CC(=O)/C=C/c1ccccc1 | – | inactive |

Read-out: urokinase plasminogen activator (uPA), PLAU (gene 5328)
Experiment: BSK_BE3C_uPA: BioMAP Diversity Plus: BE3C Assay for urokinase plasminogen activator (uPA) Biomarker Activity (AID 2283038);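 further: uPA protein level quantified by ELISA in cell cultures; uPA read one day after compound addition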
Conditions: primary human bronchial epithelial cells; actives raise or lower the signal
In short: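 Primary human bronchial epithelial cells, uPA measured by ELISA 24 h after dosing. Bidirectional change relative to DMSO; cytotoxicity checked in parallel cultures by sulforhodamine B total-protein staining.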

| SMILES | outcome |
| --- | --- |
| O=C1C(Cl)=C(Cl)C(=O)C(Cl)=C1Cl | inactive |
| N#CCCCCC#N | inactive |
| CC(C)(c1cc(Cl)c(O)c(Cl)c1)c1cc(Cl)c(O)c(Cl)c1 | inactive |
| COCC(=O)N(c1c(C)cccc1C)N1CCOC1=O | inactive |
| CC(C)CCCCCCCOP(=O)(Oc1ccccc1)Oc1ccccc1 | inactive |
| C=CCN(CC=C)C(=O)C(Cl)Cl | inactive |
| c1ccc(Nc2ccc3ccccc3c2)cc1 | inactive |
| Cc1ccc(OP(=O)(Oc2ccc(C)cc2)Oc2ccc(C)cc2)cc1 (tested in a mixture with another compound) | inactive |
| O=S(=O)(c1ccccc1)c1ccccc1 | inactive |
| CC(=O)/C=C/c1ccccc1 | inactive |

Read-out: Urokinase-type plasminogen activator receptor (uPAR), PLAUR (gene 5329)
Experiment: BSK_BE3C_uPAR: BioMAP Diversity Plus: BE3C Assay for Urokinase-type plasminogen activator receptor (uPAR) Biomarker Activity (AID 2283039);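 on outcome: uPAR protein level measured by ELISA on the cells; cells exposed to compound for one day before measurement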
Conditions: primary human bronchial epithelial cells; actives raise or lower the signal
In short: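 ELISA readout of uPAR on human lung primary bronchial epithelial cells, 24 h post-dosing. Bidirectional curve fit relative to DMSO vehicle baseline; gain or loss of signal both scored.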

| SMILES | AC50 | outcome |
| --- | --- | --- |
| O=C1C(Cl)=C(Cl)C(=O)C(Cl)=C1Cl | 29.2 µM (active) | – |
| N#CCCCCC#N | – | inactive |
| CC(C)(c1cc(Cl)c(O)c(Cl)c1)c1cc(Cl)c(O)c(Cl)c1 | 5.31 µM (active) | – |
| COCC(=O)N(c1c(C)cccc1C)N1CCOC1=O | – | inactive |
| CC(C)CCCCCCCOP(=O)(Oc1ccccc1)Oc1ccccc1 | – | inactive |
| C=CCN(CC=C)C(=O)C(Cl)Cl | – | inactive |
| c1ccc(Nc2ccc3ccccc3c2)cc1 | – | inactive |
| Cc1ccc(OP(=O)(Oc2ccc(C)cc2)Oc2ccc(C)cc2)cc1 (tested in a mixture with another compound) | 4.16 µM (active) | – |
| O=S(=O)(c1ccccc1)c1ccccc1 | – | inactive |
| CC(=O)/C=C/c1ccccc1 | – | inactive |

Read-out: Interleukin-6 (IL6), IL6 (gene 3569)
Experiment: BSK_CASM3C_IL6: BioMAP Diversity Plus: CASM3C Assay for Interleukin-6 (IL6) Biomarker Activity for (AID 2283040)
Conditions: primary human coronary artery smooth muscle cells; actives raise or lower the signal

| SMILES | AC50 | outcome |
| --- | --- | --- |
| O=C1C(Cl)=C(Cl)C(=O)C(Cl)=C1Cl | 20 µM (active) | – |
| N#CCCCCC#N | – | inactive |
| CC(C)(c1cc(Cl)c(O)c(Cl)c1)c1cc(Cl)c(O)c(Cl)c1 | 36.4 µM (active) | – |
| COCC(=O)N(c1c(C)cccc1C)N1CCOC1=O | – | inactive |
| CC(C)CCCCCCCOP(=O)(Oc1ccccc1)Oc1ccccc1 | – | inactive |
| C=CCN(CC=C)C(=O)C(Cl)Cl | – | inactive |
| c1ccc(Nc2ccc3ccccc3c2)cc1 | – | inactive |
| Cc1ccc(OP(=O)(Oc2ccc(C)cc2)Oc2ccc(C)cc2)cc1 (tested in a mixture with another compound) | – | inactive |
| O=S(=O)(c1ccccc1)c1ccccc1 | – | inactive |
| CC(=O)/C=C/c1ccccc1 | – | inactive |

Read-out: Tissue plasminogen activator (tPA), PLAT (gene 5327)
Experiment: BSK_BE3C_tPA: BioMAP Diversity Plus: BE3C Assay for Tissue plasminogen activator (tPA) Biomarker Activity (AID 2283041);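 on outcome: tPA level quantified by ELISA one day after compound addition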
Conditions: primary human bronchial epithelial cells; actives raise or lower the signal
In short: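 ELISA read-out of tPA on human primary bronchial epithelial cells, 24 h post-dosing; bidirectional fit vs DMSO negative control/baseline.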

| SMILES | outcome | AC50 |
| --- | --- | --- |
| O=C1C(Cl)=C(Cl)C(=O)C(Cl)=C1Cl | inactive | – |
| N#CCCCCC#N | inactive | – |
| CC(C)(c1cc(Cl)c(O)c(Cl)c1)c1cc(Cl)c(O)c(Cl)c1 | inactive | – |
| COCC(=O)N(c1c(C)cccc1C)N1CCOC1=O | inactive | – |
| CC(C)CCCCCCCOP(=O)(Oc1ccccc1)Oc1ccccc1 | – | 3.21 µM (active) |
| C=CCN(CC=C)C(=O)C(Cl)Cl | inactive | – |
| c1ccc(Nc2ccc3ccccc3c2)cc1 | inactive | – |
| Cc1ccc(OP(=O)(Oc2ccc(C)cc2)Oc2ccc(C)cc2)cc1 (tested in a mixture with another compound) | inactive | – |
| O=S(=O)(c1ccccc1)c1ccccc1 | inactive | – |
| CC(=O)/C=C/c1ccccc1 | inactive | – |

Read-out: Interleukin-8 (IL8), CXCL8 (gene 3576)
Experiment: BSK_CASM3C_IL8: BioMAP Diversity Plus: CASM3C Assay for Interleukin-8 (IL8) Biomarker Activity (AID 2283042);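 further: IL-8 protein level quantified by ELISA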
Conditions: primary human coronary artery smooth muscle cells; actives raise or lower the signal

| SMILES | outcome |
| --- | --- |
| O=C1C(Cl)=C(Cl)C(=O)C(Cl)=C1Cl | inactive |
| N#CCCCCC#N | inactive |
| CC(C)(c1cc(Cl)c(O)c(Cl)c1)c1cc(Cl)c(O)c(Cl)c1 | inactive |
| COCC(=O)N(c1c(C)cccc1C)N1CCOC1=O | inactive |
| CC(C)CCCCCCCOP(=O)(Oc1ccccc1)Oc1ccccc1 | inactive |
| C=CCN(CC=C)C(=O)C(Cl)Cl | inactive |
| c1ccc(Nc2ccc3ccccc3c2)cc1 | inactive |
| Cc1ccc(OP(=O)(Oc2ccc(C)cc2)Oc2ccc(C)cc2)cc1 (tested in a mixture with another compound) | inactive |
| O=S(=O)(c1ccccc1)c1ccccc1 | inactive |
| CC(=O)/C=C/c1ccccc1 | inactive |

Read-out: Human Leukocyte Antigen - DR isotype (HLADR), HLA-DRA (gene 3122)
Experiment: BSK_CASM3C_HLADR: BioMAP Diversity Plus: CASM3C Assay for Human Leukocyte Antigen - DR isotype (HLADR) Biomarker Activity (AID 2283043);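 further: cell-surface HLA-DR protein level quantified by ELISA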
Conditions: primary human coronary artery smooth muscle cells; actives raise or lower the signal

| SMILES | AC50 | outcome |
| --- | --- | --- |
| O=C1C(Cl)=C(Cl)C(=O)C(Cl)=C1Cl | 14.4 µM (active) | – |
| N#CCCCCC#N | – | inactive |
| CC(C)(c1cc(Cl)c(O)c(Cl)c1)c1cc(Cl)c(O)c(Cl)c1 | 27.9 µM (active) | – |
| COCC(=O)N(c1c(C)cccc1C)N1CCOC1=O | – | inactive |
| CC(C)CCCCCCCOP(=O)(Oc1ccccc1)Oc1ccccc1 | – | inactive |
| C=CCN(CC=C)C(=O)C(Cl)Cl | – | inactive |
| c1ccc(Nc2ccc3ccccc3c2)cc1 | – | inactive |
| Cc1ccc(OP(=O)(Oc2ccc(C)cc2)Oc2ccc(C)cc2)cc1 (tested in a mixture with another compound) | – | inactive |
| O=S(=O)(c1ccccc1)c1ccccc1 | – | inactive |
| CC(=O)/C=C/c1ccccc1 | – | inactive |

From PubChem BioAssay (EPA / NIEHS)
